Only some compounds are listed: those with a hit (about 3.5% of all), similar ones and a draw of the others.
Autofluor counter: compound fluorescence in toxin protease inhibitor counterscreen. compound autofluorescence counterscreen, microsphere flow cytometry; hits give high values. fluorescence intensity (test concentration not listed). 3.1% of 360,000 active. AID 624483; in the data active = fluorescence intensity above about 16000; inconclusive = no clear call, values can overlap the other calls
BoNT-F LC inh: BoNT/F light chain protease inhibitors, primary screen, biochemical, flow cytometry, MLPCN library; Botulinum neurotoxin type F light chain protease (Clostridium botulinum); inhibition, % at 10 µM; 0.22% of 360,000 active; AID 588497, 2011; Multiplex microsphere protease cleavage assay; in the data active = inhibition above about 35%, passing the limit was not always enough; inconclusive = no clear call, values can overlap the other calls; note: plate controls were buffer without enzyme for full effect and enzyme alone for no effect
BoNT-A LC inh2: BoNT/A light chain protease inhibitors, primary screen, biochemical, flow cytometry, MLPCN library. multiplex microsphere protease substrate cleavage. inhibition, % at 10 µM. 0.17% of 360,000 active. AID 588499, 2011; note: plate controls were buffer without enzyme for full effect and enzyme alone for no effect
Anthrax LF prot: Bacillus anthracis LF protease inhibitors, primary screen, biochemical, multiplex microsphere, MLPCN library; 0.12% of 360,000 active; Lethal factor (Bacillus anthracis), P15917; inhibition, % at 10 µM; AID 588501, 2011; multiplex microsphere protease cleavage assay; note: plate controls were buffer without enzyme for full effect and enzyme alone for no effect
3CLpro inhibitor: SARS-CoV 3CLpro protease inhibitors, primary screen, biochemical, quenched FRET | recombinant SARS-CoV 3CLpro, quenched FRET peptide cleavage | 0.14% of 290,000 active | inhibition, % at 6 µM | AID 1706, 2009 | Replicase polyprotein 1ab (Severe acute respiratory syndrome coronavirus), P0C6X7; in the data active = inhibition above about 12%
Numbers without * were called inactive. Cut-off read from the data, not from the text of the source, unless noted: active = inhibition above about 30%; inconclusive = no clear call, values can overlap the other calls; inactive = below that.

How did Cc1cc(C)n(-c2nc(SCCN(C)C)c3c4c(sc3n2)CCCC4)n1 do in these assays?
Autofluor counter: 17751*; BoNT-F LC inh: -9.0; BoNT-A LC inh2: -7.3; Anthrax LF prot: -2.4; 3CLpro inhibitor: -1.1

Results for COc1cc(CN2CCC(C(=O)N3CCC(C)CC3)CC2)cc(Br)c1O ?
Autofluor counter: 10990; BoNT-F LC inh: 6.5; BoNT-A LC inh2: -1.0; Anthrax LF prot: 3.6; 3CLpro inhibitor: 3.6

Results for C=CCn1c(Cc2csc(N)n2)nnc1SCC(=O)Nc1ccccc1C(F)(F)F ?
Autofluor counter: 23049*; BoNT-F LC inh: -2.8; BoNT-A LC inh2: -0.9; Anthrax LF prot: 2.3; 3CLpro inhibitor: -6.0

How did COc1cccc(N2CCN(C(=O)c3cccc(NC(=O)C4=C(C)OCCS4)c3)CC2)c1 do in these assays?
Autofluor counter: 4076; BoNT-F LC inh: 2.9; BoNT-A LC inh2: -0.2; Anthrax LF prot: -7.2

How did CCc1cc(-c2n[nH]c(C)c2Oc2ccc(C(C)C)cc2)c(O)cc1O do in these assays?
Autofluor counter: 22495*; BoNT-F LC inh: -16.7; BoNT-A LC inh2: inconclusive; Anthrax LF prot: -5.0; 3CLpro inhibitor: 8.7

How did Cc1cccn2c(=O)c(/C=N/O)c(N3CCCC3)nc12 do in these assays?
Autofluor counter: 16881*; BoNT-F LC inh: -2.9; BoNT-A LC inh2: inconclusive; Anthrax LF prot: -0.8; 3CLpro inhibitor: 2.0

How did COc1ccc(N2CCN(CCCNC(=O)c3cc4sccc4n3C)CC2)cc1 do in these assays?
Autofluor counter: 8039; BoNT-F LC inh: -7.3; BoNT-A LC inh2: -1.3; Anthrax LF prot: -10.1; 3CLpro inhibitor: 1.9

What do the screens show for `CCCCn1c(SCC(=O)NC(C)(C)C)nnc1-c1ccco1`?
Autofluor counter: 11251; BoNT-F LC inh: -4.3; BoNT-A LC inh2: -0.1; Anthrax LF prot: -4.1; 3CLpro inhibitor: 0.0

Results for CSc1nncn1/N=C/c1ccc([N+](=O)[O-])cc1 ?
Autofluor counter: 4694; BoNT-F LC inh: 0.1; BoNT-A LC inh2: 0.6; Anthrax LF prot: -2.3; 3CLpro inhibitor: 3.8

Results for CCCOC(=O)CC1C(=O)NCCN1Cc1ccccc1C (centres undefined) ?
Autofluor counter: 5637; BoNT-F LC inh: -0.9; BoNT-A LC inh2: -0.8; Anthrax LF prot: 7.7; 3CLpro inhibitor: 1.0

Results for O=C(C[C@H]1C(=O)N(c2ccc(Br)cc2)C[C@@H]1Cc1ccccc1)Nc1ccccc1 ?
Autofluor counter: 3498; BoNT-F LC inh: -3.3; BoNT-A LC inh2: -0.2; Anthrax LF prot: -3.8

Results for CC(C)c1ccc(C(=O)Nc2nnc(S(=O)(=O)N3CCCCC3)s2)cc1 ?
Autofluor counter: 5042; BoNT-F LC inh: 3.0; BoNT-A LC inh2: 0.6; Anthrax LF prot: -1.9; 3CLpro inhibitor: 4.3

Results for Cc1cccc(-n2c(-c3csc(C)c3)n[nH]c2=S)c1 ?
Autofluor counter: 16396*; BoNT-F LC inh: -2.0; BoNT-A LC inh2: inconclusive; Anthrax LF prot: -7.9; 3CLpro inhibitor: -3.2

Results for COC(=O)c1ccc(NC(=O)CSc2nc3ccccc3c(=O)[nH]2)cc1 ?
Autofluor counter: 20547*; BoNT-F LC inh: 0.2; BoNT-A LC inh2: 0.1; Anthrax LF prot: -0.7; 3CLpro inhibitor: -1.0

What do the screens show for `COc1ccccc1N(CC(=O)Nc1ccccc1C)S(C)(=O)=O`?
Autofluor counter: 10372; BoNT-F LC inh: 7.6; BoNT-A LC inh2: -0.2; Anthrax LF prot: -1.8; 3CLpro inhibitor: 3.0

How did OCC1(Cc2ccccc2)CCCN(Cc2cn[nH]c2-c2ccccc2)C1 (centres undefined) do in these assays?
Autofluor counter: 4774; BoNT-F LC inh: 1.7; BoNT-A LC inh2: -0.4; Anthrax LF prot: 4.0; 3CLpro inhibitor: -1.4

Results for CC(=O)c1cccc(NC(=O)CSc2nc3ccccc3c(=O)n2CCCN2CCOCC2)c1 ?
Autofluor counter: 3715; BoNT-F LC inh: -0.5; BoNT-A LC inh2: 1.1; Anthrax LF prot: -1.3

How did CC(NC(=O)c1csc2ccccc12)C1CCCO1 (centres undefined) do in these assays?
Autofluor counter: 16909*; BoNT-F LC inh: -4.2; BoNT-A LC inh2: inconclusive; Anthrax LF prot: 1.0; 3CLpro inhibitor: 1.3

How did O=S(=O)(Nc1ccccc1)c1cccc2nsnc12 do in these assays?
Autofluor counter: 3667; BoNT-F LC inh: inconclusive; BoNT-A LC inh2: -3.2; Anthrax LF prot: -3.4; 3CLpro inhibitor: -3.5

Assay outcomes from PubChem BioAssay.
